According to the supplement of paper PMC9262897, “Low-cost anti-mycobacterial drug discovery using engineered E. coli” (Nature Communications, 2022):
Counter-ions that a name gives are not always drawn. ± gives the standard deviation of the averaged measurements.

System: E. coli TESEC Mtb Alr
Test: growth (OD600 after 10 h); higher = more growth (less inhibition)
Conditions: arabinose 100 nM; compound 0.1 mM; raw OD600 reference: median of DMSO wells 0.413, cell-free background 0.052
Method: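 TESEC Mtb Alr E. coli (ΔaraC ΔtolC ΔentC Δalr ΔdadX, arabinose-inducible Mtb Alr) or the Alr+ wild-type control strain, grown in defined M9-fructose medium without D-alanine in 96-well plates with Prestwick library compounds at 0.1 mM and 1% DMSO. Low Alr induction is 0.1 µM arabinose and high induction is 10 mM arabinose.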

| Compound | growth |
| --- | --- |
| CC(C)c1ccc2oc3nc(N)c(C(=O)O)cc3c(=O)c2c1 [Amlexanox] | 0.0761 ± 0.019 |
| CCC1=C(C)CN(C(=O)NCCc2ccc(S(=O)(=O)NC(=O)N[C@H]3CC[C@H](C)CC3)cc2)C1=O [Glimepiride] | 0.411 ± 0.0056 |
| CCOc1ccc2ccccc2c1C(=O)N[C@@H]1C(=O)N2[C@@H]1SC(C)(C)[C@@H]2C(=O)O [Nafcillin sodium salt monohydrate] | 0.403 ± 0.013 |
| S=c1[nH]cnc2nc[nH]c12 [Mercaptopurine] | 0.334 ± 0.017 |
| O=C(O)c1cccnc1 [Niacin] | 0.423 ± 0.028 |
| CC(=O)OCC(=O)[C@@]1(O)CC[C@H]2[C@@H]3CCC4=CC(=O)C=C[C@]4(C)[C@@]3(F)[C@@H](O)C[C@@]21C [Isoflupredone acetate] | 0.389 ± 0.0064 |
| CCc1oc2ccccc2c1C(=O)c1cc(Br)c(O)c(Br)c1 [Benzbromarone] | 0.0588 ± 0.0027 |
| NS(=O)(=O)c1cc(Cl)c(Cl)c(S(N)(=O)=O)c1 [Dichlorphenamide] | 0.402 ± 0.017 |
| O=C(O)[C@H]1/C(=C/CO)O[C@@H]2CC(=O)N21 [Clavulanate potassium salt] | 0.0839 ± 0.04 |
| COc1ccccc1OCCNCC(O)COc1cccc2[nH]c3ccccc3c12 (centres undefined) [Carvedilol] | 0.4106 ± 0.0016 |
| CC(=O)N[C@@H](CS)C(=O)O [Acetylcysteine] | 0.4122 ± 0.0033 |
| CO[C@@]1(NC(=O)C2SC(=C(C(N)=O)C(=O)O)S2)C(=O)N2C(C(=O)O)=C(CSc3nnnn3C)CS[C@@H]21 (some centres undefined) [Cefotetan] | 0.0461 ± 0.00061 |
| CC(=O)O[C@H]1C(=O)[C@@]2(C)[C@H]([C@H](OC(=O)c3ccccc3)[C@]3(O)C[C@H](OC(=O)[C@H](O)[C@@H](NC(=O)c4ccccc4)c4ccccc4)C(C)=C1C3(C)C)[C@]1(OC(C)=O)CO[C@@H]1C[C@@H]2O [Paclitaxel] | 0.429 ± 0.014 |
| Nc1nc(=O)[nH]cc1F [Flucytosine] | 0.411 ± 0.015 |
| CN(C)CCC[C@@]1(c2ccc(F)cc2)OCc2cc(C#N)ccc21 [Escitalopram oxalate] | 0.412 ± 0.011 |
| CCOC(=O)OC(C)OC(=O)[C@@H]1N2C(=O)[C@@H](NC(=O)[C@H](N)c3ccccc3)[C@H]2SC1(C)C (some centres undefined) [Bacampicillin hydrochloride] | 0.41 ± 0.0064 |
| CN1CCCN=C1/C=C/c1cccs1 [Pyrantel tartrate] | 0.409 ± 0.0096 |
| CN1CCOC(c2ccccc2)c2ccccc2C1 (centres undefined) [Nefopam hydrochloride] | 0.413 ± 0.014 |
| c1ccc2c(CC3=NCCN3)cccc2c1 [Naphazoline hydrochloride] | 0.41 ± 0.0069 |
| COc1cc(C)nc(-n2nc(C)cc2OC)n1 [Epirizole] | 0.421 ± 0.011 |

| Compound | growth |
| --- | --- |
| CCc1cccc2c3c([nH]c12)C(CC)(CC(=O)O)OCC3 (centres undefined) [Etodolac] | 0.409 ± 0.011 |
| C[C@]12CC[C@@H]3c4ccc(O)cc4CC[C@H]3[C@@H]1C[C@@H](O)[C@@H]2O [Estriol] | 0.432 ± 0.0087 |
| N#Cc1ccc(C(c2ccc(C#N)cc2)n2cncn2)cc1 [Letrozole] | 0.394 ± 0.016 |
| Cc1cc(C2CCCCC2)n(O)c(=O)c1 [Ciclopirox ethanolamine] | 0.0481 ± 0.00095 |
| CC(=O)/N=c1/sc(S(N)(=O)=O)nn1C [Methazolamide] | 0.397 ± 0.012 |
| CC(C)NC[C@H](O)COc1ccc(CC(N)=O)cc1 [(S)-(-)-Atenolol] | 0.413 ± 0.01 |
| COc1cc(OC)c(C(=O)CCCN2CCCC2)c(OC)c1 [Buflomedil hydrochloride] | 0.407 ± 0.0067 |
| CCN1CCC[C@H]1CNC(=O)c1c(OC)ccc(Br)c1OC [Remoxipride Hydrochloride] | 0.416 ± 0.017 |
| CN(C)c1nc(N(C)C)nc(N(C)C)n1 [Altretamine] | 0.404 ± 0.017 |
| Nc1ccn([C@@H]2O[C@H](CO)[C@@H](O)[C@@H]2O)c(=O)n1 [Cytarabine] | 0.406 ± 0.0096 |
| CC(N)C12CC3CC(CC(C3)C1)C2 (centres undefined) [Rimantadine Hydrochloride] | 0.407 ± 0.009 |
| Cn1c(=O)c2nc[nH]c2n(C)c1=O [Theophylline monohydrate] | 0.406 ± 0.016 |
| O=C(O)c1ccccc1OP(=O)(O)O [Fosfosal] | 0.405 ± 0.01 |
| COC(=O)Nc1nc2cc(C(=O)c3ccccc3)ccc2[nH]1 [Mebendazole] | 0.413 ± 0.0078 |
| O=c1[nH]cc(F)c(=O)[nH]1 [5-fluorouracil] | 0.359 ± 0.041 |
| CCc1nn(CCCN2CCN(c3cccc(Cl)c3)CC2)c(=O)n1CCOc1ccccc1 [Nefazodone HCl] | 0.29 ± 0.2 |
| COc1cc(NC(C)CCCN)c2ncccc2c1 (centres undefined) [Primaquine diphosphate] | 0.38 ± 0.018 |
| CNS(=O)(=O)Cc1ccc2[nH]cc(CCN(C)C)c2c1 [Sumatriptan succinate] | 0.417 ± 0.0056 |
| Cc1ccc(N(CC2=NCCN2)c2cccc(O)c2)cc1 [Phentolamine hydrochloride] | 0.411 ± 0.019 |
